The record followed here is PubChem BioAssay AID624483 (NMMLSC, 2012).

About 11,000 (3.1%) of roughly 360,000 compounds were called active. About 2% were inconclusive and are not listed. Many of the other results were omitted from the sample, so actives are more common in it than they were. A number with no mark means an inactive call. Rule as the data show it: active = fluorescence intensity above about 16000; inconclusive = no clear call, values can overlap the other calls; inactive = below that.

The experiment is described as follows: counter-screen for toxin protease inhibitors: compound fluorescence, primary screen, artefact control for toxin protease inhibitor project, biochemical, multiplex microsphere, HTS (AID 624483). Particulars: compound autofluorescence counterscreen, microsphere flow cytometry; active compounds read high.
As for `COc1ccc(-c2cc(-c3ccc(N)cc3)nc(N)c2C#N)cc1OC`, the fluorescence intensity was 4760.

Turning to `O=C(COC(=O)Cc1ccc(Br)cc1)Nc1ccc(N2CCOCC2)cc1`, the fluorescence intensity was 8590.

As for `CC1CC(C)CN(C(=O)CSc2nnc(CSc3ncccn3)n2C)C1` (centres undefined), the fluorescence intensity was 4260.

As to `O=C(NCCN1CCOCC1)c1ccccc1N1C(=O)[C@@H]2Cc3c([nH]c4ccccc34)C(c3cccc(Cl)c3)N2C1=O` (some centres undefined), the fluorescence intensity is 5120.

On to `CCOc1ccccc1N1C(=O)CC(Sc2nccc(C)n2)C1=O` (centres undefined), for which the fluorescence intensity is 4180.

Regarding `COc1ccc(CN2CCC(C)(Oc3cccc(F)c3)C2)c2ccccc12` (centres undefined), the fluorescence intensity is 3240.

On to `Cn1c(=O)c(=O)n(C)c2cc(S(=O)(=O)NCCN3CCN(c4ccccc4F)CC3)ccc21`, for which the fluorescence intensity is 5840.

As to `CCc1nc2ccc(C(=O)Nc3cccc(OC)c3)cn2c1N(CCC(C)C)CCN(C)C`, the fluorescence intensity was 3940.

`Cc1cccc(C(=O)OCC(=O)Nc2sccc2C(N)=O)c1C`: the fluorescence intensity is 3570.

Take `c1cnn(-c2cc(N3CCOCC3)ncn2)c1`: the fluorescence intensity was 17000 (active).

Take `C=CCSc1nc(Cc2ccc(Cl)cc2)nc2ccccc12`: the fluorescence intensity was 23600 (active).

Consider `Cc1ccc(C(=O)N2CCCc3ccccc32)c(Cl)c1`, for which the fluorescence intensity is 3770.

Consider `CN1OC[C@@H]2CN(S(=O)(=O)c3cccc4ccccc34)[C@H](c3ccc(N4CCCCC4)cc3)C[C@@H]21`, for which the fluorescence intensity is 25600 (active).

For the molecule `CC(=O)Nc1ccc(S(=O)(=O)NC2(C(F)(F)F)C(=O)Nc3c2c(=O)[nH]c(=O)n3Cc2ccccc2)cc1` (centres undefined), the fluorescence intensity is 2630.

Turning to `CCOCCCN(C(=O)Cn1nnc(-c2ccc(OC)c(OC)c2)n1)C(CC)C(=O)NC1CCCC1` (centres undefined), the fluorescence intensity was 3360.

`C=C1C(=O)OC2C1CCC(C)=CCCC1(C)OC21` (centres undefined): the fluorescence intensity was 6040.

As for `N#C/C=C/N1CCN(Cc2ccc3c(c2)OCO3)CC1`, the fluorescence intensity is 3600.

In the case of `Cc1ccc(-n2nc(N)c3c(=O)oc(N(C)C)nc32)cc1`, the fluorescence intensity was 23400 (active).

For the molecule `COc1ccc(C2=Nc3ccccc3NC(=O)C2N(C(=O)c2cc3ccccc3[nH]2)c2ccccc2)cc1` (centres undefined), the fluorescence intensity was 6050.

For the molecule `N#C/C(=C\c1ccc(N2CCOCC2)o1)C(=O)N1CCOCC1`, the fluorescence intensity is 3190.

As for `O=C(O)CSc1c2c(nc3cc(C(=O)Nc4cccc(C(F)(F)F)c4)ccc13)CCCC2`, the fluorescence intensity is 5110.

With `c1ccc2c(CNn3cnnc3)cccc2c1`, the fluorescence intensity was 2660.

Turning to `COc1ccc(CCNc2nc(C)cc(C)n2)cc1OC`, the fluorescence intensity is 3430.

Regarding `CCOC(=O)CSc1nnc(CNC(=O)c2cccs2)n1-c1cc(OC)ccc1OC`, the fluorescence intensity is 9680.

`Cc1cccc(C)c1-n1nnnc1C(CCc1ccccc1)N1CCN(C/C=C/c2ccccc2)CC1` (centres undefined): the fluorescence intensity was 5940.

For `CCOc1ccc(C(=O)Nc2cccc(SC)c2)cc1`, the fluorescence intensity was 2060.

`CC(=O)Nc1c2c(nn1-c1cccc(C)c1)CSC2`: the fluorescence intensity was 5830.

`CCCNC(=O)c1cc(C2CCCCN2S(=O)(=O)c2ccc(C#N)cc2)on1` (centres undefined): the fluorescence intensity is 3490.

For the molecule `Cc1ccc2c(=O)oc(N(C)C)nc2c1`, the fluorescence intensity is 2560.

For `CN(CCO)C(=O)c1nc[nH]c1C(=O)N(C)Cc1ccccc1`, the fluorescence intensity is 6070.

On to `C#CCSc1nnc(-c2sc3ccccc3c2Cl)o1`, for which the fluorescence intensity was 19600 (active).

Take `CCCc1cc(=O)[nH]c(SCC(=O)Nc2ccc(C(=O)Nc3ccccc3OC)cc2)n1`: the fluorescence intensity was 3560.

As for `CCn1c2ccccc2c2cc(NC(=O)C/C(C)=N/NC(=O)c3ccccc3N)ccc21`, the fluorescence intensity was 23100 (active).

On to `Clc1ncn(CCOc2ccccc2)c1Cl`, for which the fluorescence intensity was 3990.

In the case of `CC(=O)c1cccc(NC(=O)c2cc(C)nn2-c2ccccc2)c1`, the fluorescence intensity was 3940.

Consider `Cc1cc(OC(C)C(=O)NC2CC(C)(C)NC(C)(C)C2)c2c(C)cc(=O)oc2c1` (centres undefined), for which the fluorescence intensity was 6440.

For the molecule `CCOc1ccc(C(=O)COC(=O)c2ccc(-n3cnnn3)cc2)cc1`, the fluorescence intensity is 5640.

Consider `CC1CCN(Cc2nc3c(c(=O)n(C)c(=O)n3C)n2CCc2ccccc2)CC1`, for which the fluorescence intensity was 3630.

Turning to `CCOc1ccc(NC(=O)c2ccccc2NS(C)(=O)=O)cc1`, the fluorescence intensity was 9540.

Take `O=C(CSc1nnc(-c2c[nH]c3ccccc23)o1)c1ccccc1`: the fluorescence intensity was 7930.

Take `COc1ccc(CCNC(=O)c2cc3sccc3n2C)cc1OC`: the fluorescence intensity is 21800 (active).

`COc1cc2ccccc2cc1C(=O)Nc1ccc(S(=O)(=O)Nc2cc(C)on2)cc1`: the fluorescence intensity is 18400 (active).

For `Brc1ccc(-c2noc(-c3ccccc3)n2)o1`, the fluorescence intensity is 4610.

As for `Cc1ccc(OCCCC(=O)Nc2ccc(S(=O)(=O)Nc3cc(C)nc(C)n3)cc2)cc1`, the fluorescence intensity was 5510.

Take `Cc1cc(NC(=O)[C@H](C)NC(=O)c2ccco2)ccc1Br`: the fluorescence intensity was 3700.

`O=C(NCC(c1cccs1)N1CCOCC1)c1cc(-c2ccccn2)nc2ccccc12` (centres undefined): the fluorescence intensity is 4740.

For `CCOC(=O)C1CCCN(C(=O)c2cccc3ccccc23)CC1` (centres undefined), the fluorescence intensity was 3960.

For the molecule `Cc1ccc(C(=O)N(CN2CCCC2=O)c2ccc(F)cc2)cc1`, the fluorescence intensity is 24000 (active).

Consider `C=CCn1c(SCc2csc(C)n2)nc2scc(-c3ccc(C)o3)c2c1=O`, for which the fluorescence intensity was 21100 (active).

Consider `CCOC(=O)CN1CCC(c2ccccc2)CC1`, for which the fluorescence intensity was 2610.

For the molecule `O=C(NCCc1ccccn1)c1cccnc1Oc1ccc(Cl)cc1`, the fluorescence intensity was 5560.

With `CCCc1nc2c([nH]1)C(c1cccnc1)C(C#N)=C(N)O2` (centres undefined), the fluorescence intensity was 7630.

`CCCCC(O)C1=C[N+](=O)CC=C1` (centres undefined): the fluorescence intensity was 4270.

Take `O=C(C1CCCO1)N1CCC(c2nc3ccccc3[nH]2)CC1` (centres undefined): the fluorescence intensity is 9970.

As to `CCc1nc2c(OCC(=O)C(C)(C)C)cccn2c1N(C)C(=O)c1ccccc1F`, the fluorescence intensity is 3600.

As to `CCN(C(=O)CN1CCN(Cc2ccccc2)CC1)c1c(N)n(Cc2ccccc2)c(=O)[nH]c1=O`, the fluorescence intensity is 3390.

With `CC1=C(C(=O)N(C(C)C)C(C)C)CC(CC(=O)NCC2CCCCC2)C(=O)N1Cc1ccccc1` (centres undefined), the fluorescence intensity is 5490.

As for `CCC1(CC)NC(=O)N(Cc2nc3ccccc3s2)C1=O`, the fluorescence intensity was 3380.

As for `COC(=O)c1ccc(NC(=O)c2cc3c(CO)cnc(C)c3oc2=Nc2cccc(C(N)=O)c2)cc1`, the fluorescence intensity was 2910.

Take `CN1C[C@@H](CO)O[C@@H](n2cnc3c(N4CCN(CCO)CC4)ncnc32)C1`: the fluorescence intensity is 3470.

On to `COc1ccc(-n2c(=O)[nH]c3cc(C(=O)NCCc4ccc(OC)c(OC)c4)ccc3c2=O)c(OC)c1`, for which the fluorescence intensity was 3790.

With `CN(C)/C=C/C(=O)c1cnc2sccn2c1=O`, the fluorescence intensity is 4610.

Consider `CCCc1nc2oc3c(=O)[nH]cnc3c2c2c1COC(C)(C)C2`, for which the fluorescence intensity is 3850.

Take `OC[C@@H]1CN(Cc2ccc(F)cc2)C[C@H](n2cnc3c(NC4CCCC4)ncnc32)O1`: the fluorescence intensity was 3760.

On to `CCc1nc2ccc(C(=O)Nc3ccc(OC)c(OC)c3)cn2c1N(C)C(=O)c1cccc(OC)c1`, for which the fluorescence intensity is 3840.

Take `Cc1ccc(S(=O)(=O)N(c2cccc(C)c2)C2CCS(=O)(=O)C2)cc1` (centres undefined): the fluorescence intensity was 21200 (active).

Take `CCc1nc2ccc(C(=O)Nc3cc(-c4ccccc4)ccc3OC)cn2c1N(CC)CC(=O)N(C)C`: the fluorescence intensity was 3600.

On to `CCNc1nc(NC(C)C)nc(N2CC(=O)N(CC(=O)OCC)C2=N)n1`, for which the fluorescence intensity is 10500.

For `COc1cccc(N(CC(=O)NC2CCCC2)C(=O)CCCC(=O)Nc2ccccn2)c1`, the fluorescence intensity was 6270.

In the case of `C=CCn1c(COc2ccc(F)cc2)nnc1SCC(=O)Nc1cccc(S(N)(=O)=O)c1`, the fluorescence intensity is 4780.

Turning to `Cc1ccc(N2CCN(/N=C/c3cccs3)CC2)cc1`, the fluorescence intensity is 15100.

Take `COCCn1nnnc1CN1CCC(NC(=O)Nc2cccc(OC)c2)CC1`: the fluorescence intensity is 24600 (active).

For the molecule `CC1(C(=O)NCc2cccc3ccccc23)CCN1Cc1ccc(-c2ccccc2)o1` (centres undefined), the fluorescence intensity was 3560.

Take `Nc1ccccc1Sc1cc(Cl)nnc1Cl`: the fluorescence intensity is 3840.

As to `COc1ccc(C(=O)Nc2c(N)nc(SCC(=O)N3CCC(C)CC3)[nH]c2=O)cc1OC`, the fluorescence intensity was 4500.

As for `Cc1cc(C)cc(NS(=O)(=O)Cc2ccccc2)c1`, the fluorescence intensity is 3320.

Turning to `c1ccc(CSc2nnc(-c3ccco3)c(-c3ccco3)n2)cc1`, the fluorescence intensity was 20900 (active).

With `Nc1ncnc2c1ncn2[C@@H]1O[C@H](C(=O)N2CCSC2)[C@@H](O)[C@H]1O`, the fluorescence intensity is 5590.

Take `COc1cccc(NC(=O)CN(C)C(=O)Cc2ccc(Cl)cc2Cl)c1`: the fluorescence intensity was 3890.

With `CCOC(=O)CN1C(=O)C(=O)c2cc(C)ccc21`, the fluorescence intensity was 3160.

In the case of `CC(C)C[C@@H](COCc1ccc(Cl)cc1)N1CCN(C(=O)c2ccc(Cl)cc2Cl)CCC1=O`, the fluorescence intensity was 4700.

Turning to `CC(C)NC(=O)CSc1ccccc1C(=O)NCc1ccc2c(c1)OCO2`, the fluorescence intensity is 2170.

Take `O=C1CCCC2=C1C(c1cccs1)n1nc(SCc3ccccc3)nc1N2` (centres undefined): the fluorescence intensity was 23700 (active).

For `CCCc1[nH]nc2c1C(c1ccc(OC(=O)c3ccco3)cc1)C(C#N)=C(N)O2` (centres undefined), the fluorescence intensity was 17200 (active).

As for `COC(=O)/C(NC(C)=O)=C(\C)c1ccc(Cl)cc1`, the fluorescence intensity is 17300 (active).

In the case of `COc1cccc(-n2c(=O)c3c(C)c(C(=O)N(C)C)sc3n(CC(=O)NCCc3ccc(OC)c(OC)c3)c2=O)c1`, the fluorescence intensity was 4050.

`CCOC(=O)c1ccc2c(c1)nc(SCC(=O)NC(C)C)n2CC`: the fluorescence intensity was 19400 (active).

For `CC(=O)c1cccc(-c2cnc3c(NC=O)cc(-c4ccccc4Oc4ccccc4)cn23)c1`, the fluorescence intensity was 2970.

For the molecule `Cc1ccc(C)c(NS(=O)(=O)c2cc(Br)cnc2N)c1`, the fluorescence intensity is 2420.

Consider `O=C(Nc1cc(=O)[nH]c2ncnn12)c1ccccc1Cl`, for which the fluorescence intensity was 16500 (active).

In the case of `COC(=O)c1ccc(OC(=O)c2cnccn2)cc1`, the fluorescence intensity was 4650.

`COc1ccc(C2=NS(=O)(=O)N(C)C(C(=O)N3CCCCC3)=C2)cc1`: the fluorescence intensity is 5200.

Turning to `Cc1[nH]c2ccccc2c1C(=O)CSCC(=O)O`, the fluorescence intensity is 23600 (active).

In the case of `COc1ccccc1CNc1nc(Nc2ccccc2Cl)c2sccc2n1`, the fluorescence intensity was 3450.
